Sampled rows, rich in hits. Any-hit rate of the full collection: about 7.3%.
NPC1 prom act – NPC1 promoter activation. 2.4% of 320,000 active. Huh7 NPC1 promoter luciferase reporter, 24 h. Potency, µM (series often up to 9.22 µM), most hits filed as activators; also: nearly all actives have a fitted effect of over 60% in size
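Readout is luciferase luminescence, reflecting NPC1 promoter activation in stably transfected Huh7 cells after 24 h compound exposure at 37 °C in reduced-serum medium with 10% FBS.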
ELG1 genotoxic – inducers of genotoxicity in HEK293T ELG1-luciferase cells; HEK293T ELG1-luciferase reporter, luminescence, 16 h; 1.3% of 330,000 active; Potency, µM (top dose mostly 46 µM), hits mostly activators; also: nearly all actives have a fitted effect of over 60% in size
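After overnight (16 hr) compound treatment at 37 °C, ELG1-luciferase HEK293T cells were lysed with ONE-Glo; luminescence quantified 30 min later at room temperature.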
FLuc counter – firefly luciferase modulation, counter-screen for miR-21 project; P08659; purified FLuc, Km substrates, luminescence inhibition; 6.9% of 360,000 active; Potency, µM (series often up to 57.5 µM), usual class: inhibitors; also: nearly all actives have a fitted effect of over 55% in size
Target sequence (P08659 whole entry, looked up): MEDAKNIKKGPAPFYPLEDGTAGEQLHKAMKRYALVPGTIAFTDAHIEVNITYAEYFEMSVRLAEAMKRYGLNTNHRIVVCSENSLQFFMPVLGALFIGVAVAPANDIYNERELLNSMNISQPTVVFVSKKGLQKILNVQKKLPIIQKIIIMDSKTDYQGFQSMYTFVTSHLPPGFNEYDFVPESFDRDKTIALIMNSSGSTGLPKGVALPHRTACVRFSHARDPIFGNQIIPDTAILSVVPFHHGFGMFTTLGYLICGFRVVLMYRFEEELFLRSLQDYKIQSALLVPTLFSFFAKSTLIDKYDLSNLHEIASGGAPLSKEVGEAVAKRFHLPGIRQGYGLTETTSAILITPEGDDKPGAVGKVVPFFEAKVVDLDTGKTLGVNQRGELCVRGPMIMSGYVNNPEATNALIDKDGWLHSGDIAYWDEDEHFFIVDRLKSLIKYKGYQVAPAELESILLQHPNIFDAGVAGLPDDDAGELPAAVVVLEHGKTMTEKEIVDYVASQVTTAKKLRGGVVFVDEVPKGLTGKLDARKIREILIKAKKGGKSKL
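Purified P. pyralis luciferase (10nM final) with 10uM D-luciferin and 10uM ATP (Km levels) in 50mM Tris acetate pH 7.5, 10mM Mg acetate, 0.01% Tween-20, 0.05% BSA; qHTS 6-point titration, ~60 µM downward; luminescence read.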
SMN2 splice enh – enhancers of SMN2 splice variant expression. Potency, µM (titrated, usually from 46.1 µM), most hits filed as activators. 2.8% of 210,000 active. HEK293 SMN2-luciferase splicing reporter, luminescence, 30-36 h; also: nearly all actives have a fitted effect of over 55% in size
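qHTS luciferase splicing reporter: luminescence rises when SMN2 exon 7 is included in transfected HEK293 cells. Compound exposure lasted 30-36 h at 37C, with 4.5 mM final sodium butyrate as control, followed by a ONE-Glo read.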
Luc counter – Kinase-Glo luciferase inhibition (counter-screen) | Kinase-Glo luciferase, ATP luminescence, 8 min | 0.28% of 200,000 active | Q27757 | AID 1379 | Potency, µM (highest dose often 38.3 µM), actives largely listed as inhibitors; also: nearly all actives have a fitted effect of over 60% in size
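Light output from Kinase-Glo luciferase with luciferin and 10 uM ATP in 50 mM imidazole pH 7.2, KCl, MgCl2, Tween 20, BSA; compound pin-delivered, 8-min ambient incubation, then luminescence read.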
Rab9 promoter act – activators of Rab9 promoter; Huh7 Rab9 promoter-luciferase reporter, luminescence, 24 h; Potency, µM (doses to about 9.22 µM), most hits filed as activators; 2.8% of 320,000 active; AID 485297; also: nearly all actives have a fitted effect of over 60% in size
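Steps: seed 1500 Huh7 Rab9-luc cells per well, rest 2 h at 37 °C; add compound in DMSO; incubate 24 h; add luciferase reagent, 10 min ambient; read luminescence.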
Hits are given with their value; i = inactive; ? = inconclusive; nt = not tested or not shown; [ ] = remark or other dose. Calls follow the shape of the dose curve; as a rule, active = well fitted curve in the direction sought with a large enough effect; inconclusive = small, poorly fitted or top-dose-only effect, or another doubt; inactive = no such curve, though single readings can be large; an effect the other way counts as inactive or inconclusive.

SMILES | NPC1 prom act | ELG1 genotoxic | FLuc counter | SMN2 splice enh | Luc counter | Rab9 promoter act
Cc1cc(-c2nnc(-c3cccc(C(F)(F)F)c3)o2)no1 | ? | i | 16.9µM | nt | nt | ?
Cc1oc2ncn(CC(C)C)c(=O)c2c1C(=O)NCCCN1CCCCC1C (stereo not given) | nt | nt | i | nt | nt | nt
COc1ccc(-c2csc(Nc3ncccc3C)n2)cc1 | 1.8µM | ? | 5.4µM | 2.2µM | ? | 1.6µM
O=C(Nc1ccccc1)Nc1ncc([N+](=O)[O-])s1 | ? | ? | 1.51µM | 3.98µM | i | ?
CC(=O)c1ccc(NC(=O)CSc2nc(=O)n(Cc3ccccn3)c3c2CCC3)cc1 | nt | nt | i | nt | nt | nt
CCOC(=O)c1ccc(NC(=O)CN2c3ccccc3S(=O)(=O)c3ccccc32)cc1 | nt | nt | i | nt | nt | nt
CC(/C=C/c1ccccc1)=N\Nc1nc(-c2ccccc2)cs1 | i | i | i | i | i | i
CC1=CC(=O)CC(C)(C)[C@]1(O)/C=C\C(C)=C\C(=O)O | nt | nt | nt | i[9.22 µM] | i[7.66 µM] | nt
COc1cccc(NC(=O)c2ccc3c(c2)CCCC3)c1 | 1.41µM | 2.59µM | 1.2µM | nt | nt | 1.41µM
O=C(CSc1nccn1Cc1ccccc1)Nc1ccc2c(c1)OCCO2 | nt | nt | 13µM | nt | nt | nt
COc1ccc(/C=N/NC(=O)CSc2ccccn2)cc1OC | i | i | 19µM | nt | nt | i
O=C(c1cc(-c2cccc(Cl)c2)on1)N1CCCC1 | 3.98µM | 18.3µM | 13.5µM | nt | nt | 2.82µM
O=C(Nc1ccccc1)N(O)c1ccc(Cl)cc1 | ? | ? | 12µM | ? | i | 3.5µM
COc1ccc(OC)c(NC(=O)c2ccccc2NC(=O)c2ccco2)c1 | i | i | ? | nt | nt | i
Nc1nc(N)c(N=O)c(OCC2CCCCC2)n1 | i | 18µM | ? | nt | nt | i
O=C(CCCc1ccccc1)Nc1cccc([N+](=O)[O-])c1 | 3.5µM | ? | ? | nt | nt | ?
COc1ccc(N2C(=O)c3ccccc3NC2c2ccc(OC)c(Cn3cc([N+](=O)[O-])cn3)c2)cc1 (stereo not given) | 2.8µM | i | i | nt | nt | ?
c1ccc(CCN2CCN(c3ncnc4c3cnn4-c3ccccc3)CC2)cc1 | i | i | i | i | i | i
O=C(Nc1ccc(Cl)cc1)c1ccc(-c2ccccn2)s1 | 1.58µM | i | ? | nt | nt | 2.82µM
CCOc1cc(OCC)cc(C(=O)Nc2cccc(-c3nc4ccccc4[nH]3)c2)c1 | nt | nt | i | i | nt | nt
COc1ccccc1NC(=O)C1Cc2ccccc2CN1C(=O)c1ccco1 (stereo not given) | i | i | i | nt | nt | i
O=C(N/N=C/c1ccc(OCc2ccccc2)cc1)c1ccco1 | ? | i | ? | nt | nt | 2.8µM
COc1cc(-c2nc(-c3ccc4c(c3)-c3ccccc3S4(=O)=O)c(-c3ccccc3)[nH]2)cc(OC)c1OC | i | i | 4.8µM | i | i | i
O=C(CCCl)N1CCN(c2nc(-c3ccccc3)cs2)CC1 | ? | i | 15µM | nt | nt | ?
CSc1ccc(NC(=O)Nc2cc(C)ccn2)cc1 | 0.5µM | ? | 0.3µM | 1.6µM | i[7.66 µM] | 0.45µM
SMILES | NPC1 prom act | ELG1 genotoxic | FLuc counter | SMN2 splice enh | Luc counter | Rab9 promoter act
COc1ccccc1CNC(=O)CC1N=C2c3ccccc3N=C(SCC(=O)Nc3ccc(F)cc3)N2C1=O (stereo not given) | nt | nt | i | nt | nt | nt
CCc1cccc(NC(=O)Cn2nc(C)c3sc4ccccc4c3c2=O)c1 | nt | nt | i | nt | nt | nt
COc1cccc(NC(=O)c2ccc(CN3CCc4ccccc4C3)cc2)c1 | i | i | 19µM | nt | nt | i
O=C(Nc1ccc2ccccc2c1)c1cnccn1 | 3.5µM | ? | ? | 11µM | i | 1µM
Cc1ccc(NC(=O)CCCN2C(=O)COc3ccc(C)cc32)c(Cl)c1 | nt | nt | i | i | nt | nt
c1ccc2c(c1)NC1(CCCCCC1)n1c-2nc2ccccc21 | ? | 4µM | 13µM | 10µM | i | 3.2µM
O=C(CSc1ncc2c(n1)-c1ccccc1N(Cc1ccccc1)S2(=O)=O)Nc1ccccc1 | nt | nt | i | nt | nt | nt
O=C(CCNS(=O)(=O)c1ccc2c(c1)CCCC(=O)N2)NCc1ccc(Cl)cc1 | nt | nt | i | nt | nt | nt
COc1ccc(OC)c(NC(=O)c2ccc(OC3CSC3)cc2)c1 | i | i | 11µM | i | i | i
c1ccc(C2=Nn3c(nnc3-c3n[nH]c4c3CCC4)SC2)cc1 | i | 23µM | i | ? | i | i
NC(=O)c1c(NC(=O)c2ccccc2)sc2c1CCC2 | 2µM | 5.8µM | 4.78µM | nt | nt | 3.16µM
Cc1ccc(C(=O)NCc2nc3ccccc3[nH]2)o1 | i | i | i | nt | nt | i
C=CCN(CC=C)CCOc1cc(C)ccc1[N+](=O)[O-] | i | i | i | i | i | i
O=C(Oc1cccnc1)c1ccc(Cl)c(Cl)c1 | i | i | ? | i | i | i
CCCCn1c(N)c(N(CCOC)C(=O)CSc2n[nH]c(-c3ccc(C)cc3)n2)c(=O)[nH]c1=O | i | i | i | nt | nt | i
O=C(c1cc(COc2ccc(F)cc2Cl)on1)N1CCSCC1 | 2.8µM | ? | 11µM | nt | nt | 4µM
COc1ccc(CCNC(=O)Cn2nnc(-c3cccc(C(F)(F)F)c3)n2)cc1OC | nt | nt | i | i | nt | nt
COc1ccc(C2C=C(c3ccccc3)Nc3nc(NC(=O)/C=C/c4ccc(F)cc4)nn32)cc1 (stereo not given) | nt | nt | i | nt | nt | nt
COc1cc(/C=C2\SC(=S)N(NC(=O)c3ccccc3O)C2=O)ccc1O | i | i | 17µM | nt | nt | i[1.84 µM]
Cc1ccc(-c2nc3c(c(SCC(=O)Nc4cccc(C(=O)O)c4)n2)Cc2cccc(C)c2O3)cc1 | i | nt | ? | i | nt | i
CN(C)C(=O)[C@H]1C[C@H]1[C@@H](O)[C@H](CO)NC(=O)[C@H](Cc1ccccc1)NC(=O)OC(C)(C)C | i | i | i | nt | nt | i
CC(=O)NC(c1ccco1)c1cc(Br)c2cccnc2c1O (stereo not given) | i | nt | i | nt | nt | i
Nc1ccc(-c2nc3cc([N+](=O)[O-])ccc3o2)cc1 | 1.4µM | i | 2.1µM | nt | nt | 1.1µM
CCC(=O)Nc1cccc(-c2cnc3ccccc3n2)c1 | ? | ? | 19µM | i | i | ?
O=C(O)/C=C(/C(=O)O)[C@]12CCN3CC4=CCO[C@@H]5CC(=O)N[C@@H]1C5[C@H]4C[C@H]32 (stereo not given in full) | nt | nt | nt | i[9.22 µM] | i[7.66 µM] | nt
SMILES | NPC1 prom act | ELG1 genotoxic | FLuc counter | SMN2 splice enh | Luc counter | Rab9 promoter act
CN1CCN(c2oc(/C=C/c3ccc(F)cc3)nc2C#N)CC1 | nt | nt | i | i | nt | nt
CCc1ccc(C2c3c(oc4ccc(C)cc4c3=O)C(=O)N2c2nc(C)c(C)s2)cc1 (stereo not given) | nt | nt | i | i | nt | nt
CC(=O)c1ccc(NC(=O)C2(c3ccccc3)CC2(Cl)Cl)cc1 (stereo not given) | ? | ? | 27µM | nt | nt | ?
O=C(c1cc(COc2ccc3c(c2)CCCC3)on1)N1CCCC1 | 2.82µM | 18.3µM | 10.7µM | nt | nt | 3.98µM
Cc1ccc2nc(-c3cccs3)oc(=O)c2c1 | i | i | 9.5µM | i | i | i
COc1ccc(C(=O)/C=C/Nc2ccc([N+](=O)[O-])cc2)cc1 | ? | i | i | ? | i | ?
COC(c1ccccc1)c1nnc(CCC(=O)N(C)CCOc2ccccc2)o1 (stereo not given) | i | ? | 26.9µM | i | i | i
COc1ccccc1NC(=O)CCc1nc2ccccc2s1 | i | i | i | i | i | i
Cc1ccc2nc(-c3c[nH]c4ccccc34)c(Nc3ccc(F)cc3)n2c1 | nt | nt | i | 14µM | nt | nt

Assay outcomes from PubChem.
